IL1B secr inh: inflammasome signaling inhibition, IL-1 beta readout. THP-1 LPS/ATP IL-1B secretion, AlphaLISA, 16 h; active compounds read low. activity change, % at 57.5 µM. AID 743279. 4.7% of 360,000 active; in the data active = activity change below about -50%; inconclusive = mostly about -30% to -49%; note: % is set by controls: 0 for no effect and ±100 for the full control effect
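THP-1 cells pretreated 1 hr with compounds (up to 57.5 uM final), then stimulated with LPS (250 ng/mL final) plus ATP (1.25 mM final); secreted IL-1B measured by AlphaLISA after 16 hr, decreased signal indicating inhibition.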
HepG2 viability: kills HepG2 cells in TGF-b inhibitor counter-screen | Potency, µM (series often up to 46.1 µM), inactives show top-dose activity change, negative = cytotoxicity, most hits filed as cytotoxic | 0.76% of 410,000 active | HepG2 CAGA-GFP viability, ATP luminescence, 18 h | AID 588856; note: potency is the fitted concentration of half-maximal effect
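CellTiter-Glo luminescence gave cytotoxicity after 18 hours at 37 degrees C. The cells were HepG2 CAGA-GFP in 1% FBS DMEM, stimulated with 500 pg/mL TGF-beta after compound addition. %Activity was normalised to no-cell wells (complete cell-killing) and DMSO (no toxicity), and curves were fitted and classified.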
TGFb SMAD3 inh: inhibitors of TGF-b signaling | 1.2% of 410,000 active | Potency, µM (titrated, usually from 46.1 µM), without a hit: top-dose activity, negative = inhibition, actives largely listed as inhibitors | HepG2 CAGA-GFP TGF-b/SMAD3 reporter, GFP fluorescence, 18 h; TGF-beta stimulated, 500 pg/mL final | AID 588855; note: potency is the fitted concentration of half-maximal effect; % is set by controls: 0 for no effect and ±100 for the full control effect; nearly all actives have a fitted effect of over 65% in size
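Inhibition of TGF-beta-driven CAGA-GFP reporter expression in HEPG2 cells is measured by cellular GFP fluorescence after 18 h stimulation with 500 pg/mL recombinant TGF-beta in 1% FBS medium at 37 degrees C.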
ATXN viability: viability counter-screen for ATXN expression inhibitors. S2 cells (HEK-293 line with an ATXN2-luciferase reporter) viability, CellTiter-Fluor protease fluorescence, 24 h. AID 651635. 0.49% of 400,000 active. Potency, µM (series often up to 56.7 µM), hits mostly cytotoxic; note: potency is the fitted concentration of half-maximal effect; nearly all actives have a fitted effect of over 40% in size
ATXN2 expr inh: ATXN2 expression inhibition; 0.72% of 360,000 active; HEK-293 ATXN2-luciferase reporter, luminescence, 24 h; Potency, µM (top dose mostly 57 µM), for inactives: at the highest dose activity change, negative = inhibition, usual class: inhibitors; note: potency is the fitted concentration of half-maximal effect; % is set by controls: 0 for no effect and ±100 for the full control effect; nearly all actives have a fitted effect of over 55% in size
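qHTS (up to 57 uM final) was run with 24 h compound exposure of reporter cells at 37 °C. Each well was multiplexed: SteadyGlo luminescence measured ATXN2-luciferase expression after a fluorogenic Gly-Phe-AFC viability readout (25 uM final).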
The depositor's hits bear a star; i = inactive; ? = inconclusive; . = not tested or not shown. In the library only some 5.7% were active in any assay of this set; here they are far more common. Unless noted, calls come from the whole dose curve; as a rule, active = well fitted curve in the direction sought with a large enough effect; inconclusive = small, poorly fitted or top-dose-only effect, or another doubt; inactive = no such curve, though single readings can be large; an effect the other way counts as inactive or inconclusive.

SMILES	IL1B secr inh	HepG2 viability	TGFb SMAD3 inh	ATXN viability	ATXN2 expr inh
COc1cc(C(=O)ON=C2C=C(C)C(=O)C(C)=C2)cc(OC)c1OC	-20	-6%	3%	i	29%
O=C(CCCCC(=O)NCCCc1ccccc1)NCCCc1ccccc1	2	5%	-18%	?	.
CC(C)CCNC(=O)c1ccc2c(c1)N(Cc1ccccc1F)C(=O)c1ccccc1S2=O (stereo unspecified)	.	-2%	-3%	i	4%
COc1cc2nc(SCC(=O)Nc3ccccc3C)n3nc(CCn4c(C)nc5ccccc54)nc3c2cc1OC	.	-4%	-4%	i	-4%
CC1C(=O)N(Cc2cn(Cc3ccco3)nn2)CCS(=O)(=O)N1Cc1ccc(-c2ccc(Cl)c(Cl)c2)cc1 (stereo unspecified)	-51*	-41%	?	?	?
O=C(NNC(=O)c1cccc(Cl)c1)NNC(=O)c1cccc(Cl)c1	0	-1%	-3%	i	-5%
CC1CN(Cc2cccn2-c2cccnc2)Cc2cc(Cl)ccc2O1 (stereo unspecified)	.	.	.	i	.
COc1ccc(-c2cnc(SCC(=O)Nc3ccc4c(c3)OCO4)n2Cc2ccco2)cc1	-73*	-1%	?	i	-20%
Fc1ccc(-c2nc3cnccn3c2NC2CCCC2)cc1	15	-13%	-15%	.	-14%
CCOC(=O)c1ccc(NC(=O)c2c(NCc3cc(OC)c(OC)cc3OC)sc3c2CCCC3)cc1	.	-26%	0%	32µM*	-19%
CCc1nc2ccc(C(=O)Nc3cc(-c4ccccc4)ccc3OC)cn2c1N(CC)CCN(C)C	-14	14µM*	?	.	?
NC(=O)c1cc2cc(Br)ccc2oc1=NCc1ccccc1	-65*	0%	6%	i	5%
CC(NCC(=O)Nc1cc(S(=O)(=O)N2CCOCC2)ccc1Cl)c1ccc(Cl)cc1Cl (stereo unspecified)	-52*	-4%	?	?	-18%
C/C(=N\Nc1nc(-c2ccccc2)cs1)c1cccs1	-26	-3%	14%	i	123%
NC(=O)CC(NC(=O)c1ccccc1)c1ccc(N2CCC(N3CCCC3)CC2)c([N+](=O)[O-])c1 (stereo unspecified)	19	-2%	1%	i	4%
Cc1sc2ncnc(NCc3ccco3)c2c1C	-59*	-6%	-25%	i	?
CC(=O)N1CCN(c2ccc(NC(=O)c3ccc(C(C)(C)C)cc3)cc2)CC1	-95*	-49%	-20%	?	?
COc1ccc(C(=O)Nc2ccccc2C(=O)NCc2cccnc2)cc1OC	-3	-15%	-12%	?	0%
O=C(c1sc2cc(F)ccc2c1Cl)N1CCN(c2ccccc2)CC1	-60*	0%	0%	i	-36%
CCOc1ccc(C(=O)CC(Sc2ccc(C)cc2)C(=O)O)cc1 (stereo unspecified)	?	-30%	?	i	-11%
CC(C)C[C@@H](CN1CCC[C@@H]1CN1C(=O)C(=O)NC[C@@H]1Cc1ccccc1)N1C[C@H](Cc2ccc(O)cc2)N(CC2CCCCC2)C(=O)C1=O	-75*	-61%	?	?	-2%
CCOc1ccc(-c2nnc(SCc3nc4ccccc4[nH]3)n2N)cc1	-64*	4%	?	i	17%
O=C1/C(=C/c2ccncc2)CCC/C1=C\c1ccncc1	?	13µM*	3.2µM*	?	14µM*
CCCn1nc([N+](=O)[O-])c(C(C#N)c2nc3ccccc3o2)c(Cl)c1=O (stereo unspecified)	-82*	-33%	?	i	38%
CN1CCN(CCCNC(=O)c2ccc3c(Cl)c4c(nc3c2)CCCC4)CC1	-56*	-44%	11µM*	i	.
SMILES	IL1B secr inh	HepG2 viability	TGFb SMAD3 inh	ATXN viability	ATXN2 expr inh
COc1ccccc1OCC(=O)NC1CCCc2ccccc21 (stereo unspecified)	3	-15%	-10%	i	-18%
COc1ccccc1NS(=O)(=O)c1ccc(C)c(NC(=O)NC2CCCCC2)c1	?	-20%	-14%	i	-4%
CC(C)NC(=O)[C@@H]1C[C@@H](Sc2ccccn2)CN1C1CCN(C)CC1	.	.	.	i	.
CC(=O)Nc1ccc(C(=O)CCl)cc1	-104*	-53%	?	?	5%
CCCCCn1c(=N)c(S(=O)(=O)c2ccccc2)cc2c(=O)n3cccc(C)c3nc21	.	-6%	-1%	?	-7%
O=C(Nc1ccc(Cl)c(S(=O)(=O)N2CCOCC2)c1)c1ccc(OCC2CCCO2)cc1 (stereo unspecified)	-95*	-62%	?	.	?
COc1ccc(/C=N/Nc2nc3ccccc3s2)cc1O	-87*	-29%	-8%	i	-6%
CCCN(CCC)C(=O)Cn1c(SCc2cccc(C(F)(F)F)c2)nc2cccnc21	.	-38%	-27%	.	.
NS(=O)(=O)c1ccc(NC(=O)Nc2ccc(S(N)(=O)=O)cc2)cc1	-3	18%	30%	i	-3%
Cc1nc(N2CCN(c3ccccc3O)CC2)c2c(-c3ccccc3)csc2n1	-62*	-1%	-4%	?	?
CCN(CCCNC(=O)c1cc2cc3ccc(OC)cc3nc2s1)c1ccccc1	.	-20%	0%	.	.
S=c1[nH]nc(-c2ccc(Cl)cc2Cl)n1-c1ccc2c(c1)OCCO2	21	11%	1%	?	9%
CCCCOc1ccc(CONS(=O)(=O)c2ccc(NC(C)=O)cc2)cc1Cl	-103*	-31%	?	i	-11%
CN(CC(=O)Nc1ccc(Cl)cc1F)S(=O)(=O)c1ccc2c(c1)n(C)c(=O)c(=O)n2C	.	-4%	-5%	i	7%
Cc1ccc(-n2nc(CO)c(C(=O)NCCCCc3ccccc3)n2)cc1	.	2%	-13%	.	.
O=C(OCC(F)(F)F)c1cccc(COc2ccc3ccccc3c2)c1	19	11%	4%	i	2µM*
NC(=O)c1ncn([C@@H]2O[C@H](CO)[C@@H](O)[C@@H]2O)n1	.	.	.	.	44%
COc1ccc(NC(=O)/C(Cl)=C(/Cl)S(=O)Cc2ccccc2)cn1 (stereo unspecified)	-103*	7.1µM*	4µM*	4.5µM*	2.8µM*
CCc1ccc(CNC(=O)Cn2ccc3cc(S(=O)(=O)N4CCCCCC4)ccc32)cc1	.	-28%	0%	i	-14%
O=C(c1cccc(F)c1F)N1CCOc2ccc(CN3CCN(Cc4ccccn4)CC3)cc2C1	.	.	.	i	.
COc1cc(Nc2nc(SCc3cccc(Cl)c3)nc3ccccc23)cc(OC)c1	.	-24%	-29%	.	.
COc1cc(/C=C2\CCC(C3CCCC3)C2=O)cc(OC)c1OC (stereo unspecified)	19	-16%	-1%	i	27%
Cc1ccc2c(CC(=O)N(Cc3ccc(N(C)C)cc3)Cc3ccco3)coc2c1C	.	-21%	?	i	-30%
Cn1nnnc1Sc1ncnc2scc(-c3ccccc3Br)c12	.	-19%	?	?	25µM*
Cc1cc(C)c(COCc2cc(/C=N/O)c(C)cc2C)cc1/C=N/O	-83*	-61%	?	?	?
COc1cc(CNC(=O)c2cnn(-c3ncc4c(n3)-c3ccccc3CC4)c2C)cc(OC)c1OC	.	.	.	i	.
CC1(C)c2ssc(=S)c2-c2ccccc2N1C(=O)c1ccco1	0	-16%	14%	i	-13%
